Compounds with a hit are over-represented: about 2.5% of the library has one in this group of screens.
NOTCH ag = activates NOTCH signaling in reporter cells; activation, % at 2.5 µM; 15,000 tested, 0.4% active; NOTCH signaling luciferase reporter cells, luminescence; in the data active = activation above about 2.2%
luminol inh ctr = quenches luminol chemiluminescence in Nox1 counter-screen; HRP/luminol/H2O2 chemiluminescence counterscreen; inhibition, % at 6.7 µM; 16,000 tested, 0.4% active; note: reference of the scale not given here
rat GALR2 agon = activates the rat galanin receptor 2. activation, % at 10 µM. AID 833. cell-based GALR2 agonist screen. 16,000 tested, 0.5% active; in the data active = activation above about 15%
Target sequence (O08726 whole entry, looked up): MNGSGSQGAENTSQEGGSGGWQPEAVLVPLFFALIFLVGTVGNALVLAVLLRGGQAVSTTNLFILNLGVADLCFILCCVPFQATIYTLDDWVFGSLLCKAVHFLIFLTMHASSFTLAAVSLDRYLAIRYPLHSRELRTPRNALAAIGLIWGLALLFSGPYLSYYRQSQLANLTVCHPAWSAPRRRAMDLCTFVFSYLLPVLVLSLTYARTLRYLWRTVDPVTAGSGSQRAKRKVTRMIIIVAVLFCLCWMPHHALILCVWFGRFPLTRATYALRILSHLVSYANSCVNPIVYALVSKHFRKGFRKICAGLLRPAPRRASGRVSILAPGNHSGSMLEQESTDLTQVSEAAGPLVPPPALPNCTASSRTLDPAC
Nox1 inhibitor = inhibitors of human NADPH oxidase 1 (Nox1); 16,000 tested, 0.81% active; HT29 cells, luminol chemiluminescence ROS; Q9Y5S8; inhibition, % at 6.7 µM
PME-1 Maybr inh = PME-1 (human) inhibition, Maybridge primary screen. inhibition, % at 9 µM. Q9Y570. recombinant PME-1, FP-Rh probe fluorescence polarization. 16,000 tested, 0.5% active; in the data active = inhibition above about 30%
* = called active by the depositor; x = no result given. Cut-off read from the data, not from the text of the source, unless noted: active = inhibition above about 75%; inactive = the rest.

SMILES	NOTCH ag	luminol inh ctr	rat GALR2 agon	Nox1 inhibitor	PME-1 Maybr inh
COC(=O)c1cc([N+](=O)[O-])ccc1N1CCOCC1	-0.8	0.6	-1.4	-92.6	3.1
O=C1CC2(CCCC2)CC(=O)N1c1cc(Cl)cc(Cl)c1	-0.7	-4.5	-6.1	20.0	5.9
Cc1cc(S(=O)(=O)Cc2ccc(NC(=O)C(Cl)(Cl)Cl)cc2)c(C)cc1Cl	-0.3	0.8	16.3*	-15.3	-1.5
O=C(O)c1ccc(OCc2ccccc2)cc1	-0.6	-3.8	-2.0	4.9	2.0
Cc1nn(C)c2[nH]c(C(F)(F)F)cc(=O)c12	0.6	2.2	-6.5	-41.2	0.6
CS/C(N)=N/N=C(\C)c1ccc(Cl)c(Cl)c1	-0.6	-1.5	-8.8	8.8	6.9
c1cncc(-c2csc(-c3cccnc3)n2)c1	-0.2	-3.2	-4.8	-44.6	33.8*
Cn1ncc(C(=O)N=S(C)(=O)c2ccc(Cl)cc2)c1[N+](=O)[O-] (stereo unspecified)	0.3	0.1	-4.8	-44.6	2.6
CC(C)(C)OC(=O)NCc1n[nH]c(=S)n1-c1ccccc1	-0.3	97.4*	-3.9	19.1	1.4
O=[N+]([O-])c1ccc(S(=O)(=O)c2cc(Cl)ccc2Cl)[n+]([O-])c1	3.6*	-1.9	-6.0	-57.9	3.8
Cc1c2cnn(C)c(=O)c2c(C)n1Cc1cccs1	0.3	5.7	-3.2	-30.4	3.1
O=C(Nc1ccc(-c2nc3ccccc3s2)cc1)c1ccc2c(c1)CCO2	-0.6	1.8	7.3	-43.8	-18.4
COc1ccc(-n2c(-c3cccs3)n[nH]c2=S)cc1	-0.1	98.0*	-2.8	11.6	-1.3
CC(=O)Nc1ccc(OC(F)(F)F)cc1[N+](=O)[O-]	0.5	-0.3	-4.7	-11.2	4.3
COc1ccccc1NC(N)=S	4.8*	0.7	-7.4	-50.0	-5.6
CSc1sc(C(=O)NCC2CC2)cc1S(=O)(=O)C(C)C	-0.2	1.3	17.1*	-20.5	3.9
CN(C)CCCNc1sc(-c2ccccn2)c([N+](=O)[O-])c1[N+](=O)[O-]	-0.2	6.6	-7.2	-9.4	64.8*
S=c1[nH]nc(-c2ccncc2)n1Cc1ccccc1	-0.7	1.0	-9.2	-9.4	-0.9
Cc1csc2ncnc(NNS(=O)(=O)c3cc(C(F)(F)F)cc(C(F)(F)F)c3)c12	0.1	2.9	-6.8	101.5*	-6.5
COCCCNC(=S)NNC(=O)CC#N	-0.1	98.3*	-3.6	41.0	6.0
CCOC(=O)c1sc(N/N=C/c2cccs2)c2c1CC(C)(C)CC2=O	0.1	2.6	19.3*	55.9	12.6
CCn1c(-c2cccs2)n[nH]c1=S	-0.2	100.3*	-0.2	47.4	-2.9
CNC(=S)NNC(=O)c1c(C)nc2cc(C)ccn12	-0.1	24.4	-4.7	96.6*	5.1
COCCCNC(=S)NNC(=S)NCCCOC	0.2	3.4	-3.7	25.2	2.2
Cc1ccc(OC(=O)c2sc3ccccc3c2Cl)c([N+](=O)[O-])n1	-0.1	-4.3	-7.0	-15.2	3.7
SMILES	NOTCH ag	luminol inh ctr	rat GALR2 agon	Nox1 inhibitor	PME-1 Maybr inh
CSc1c(-c2ccccn2)c(N)nn1C(=O)c1cccs1	-0.6	-6.9	-0.5	2.9	2.0
Cc1cc(C)c2c(=O)[nH]sc2n1	2.8*	-2.9	-8.4	-21.1	-2.6
N/C(=N\O)c1cncnc1N	-0.8	-1.1	-5.7	34.0	5.3
CSC1=NS(=O)(=O)c2c(C)nn(C)c2S1	0.1	21.2	-4.0	88.9*	6.4
O=S(=O)(c1ccc(-c2ccon2)s1)N(Cc1ccccn1)Cc1ccccn1	-0.7	-3.6	-4.8	13.1	4.7
CSc1cccc(NC(=O)NC(C)(C)C)c1	-0.3	3.4	-6.0	-8.3	-3.7
N#Cc1c(NCc2cccs2)ccc([N+](=O)[O-])c1NCc1cccs1	0.4	2.2	-10.6	-32.6	5.4
CC1=C(C#N)C(c2ccco2)C(C#N)=C(C)N1	-0.9	-6.2	-5.8	11.8	4.6
O=C(Oc1cccc2c1C(=O)C=CC2=O)c1ccccc1	-1.1	7.6	-3.4	40.5	34.5*
Cc1noc(C)c1S(=O)(=O)N(Cc1ccccc1)C(C)C	-0.2	0.1	47.0*	-22.3	-44.2
O=S(=O)(Nc1ccc(N2CCCCC2)cc1)c1cc(Cl)sc1Cl	0.2	68.3	-4.7	102.1*	6.7
COc1cc(NC(=O)c2cc(OC)c(OC)c(OC)c2)c(OC)cc1Cl	-0.9	-5.0	-5.3	13.3	5.4
O=S(=O)(O)c1ccc2[nH]c(=S)[nH]c2c1	-0.9	7.4	60.3*	-69.3	3.2
CCC(C)(C)C1CCc2c(sc(NC(=O)c3ccccc3C(=O)O)c2C#N)C1 (stereo unspecified)	0.7	1.5	-4.3	38.7	33.0*
COc1ccc2nsnc2c1	-0.4	0.4	-7.8	-12.4	-2.6
COc1ccc2[nH]c(=S)[nH]c2c1	-0.4	28.2	-2.7	-25.8	1.6
CCOc1cc(N2CCOCC2)c(OCC)cc1NS(=O)(=O)c1ccccc1	-0.4	15.4	-2.8	102.7*	17.2
O=c1[nH]nc(N2CCSCC2)[nH]1	0.7	-4.8	-3.9	89.2*	3.4
O=C(Nc1ccc(-c2nc3ccccc3s2)cc1)Nc1cc(F)cc2c1OCOC2	-0.1	2.6	33.4*	-17.6	-59.4
Cc1cc(=O)n(-c2cc(Cl)c(S(=O)(=O)O)cc2Cl)[nH]1	0.1	-0.1	-2.1	9.1	0.5
COCc1nc(SCC(=O)OC)c(C#N)cc1C(=O)OC	-0.1	3.4	-4.7	-30.2	-4.3
CN1C2CCC1CC(NC(=O)CSc1nnc(N)s1)C2 (stereo unspecified)	0.0	-3.1	-7.1	-11.7	2.0
O=S(=O)(Nc1ccccc1N1CCOCC1)c1ccccc1	x	42.8	-8.5	20.0	5.3
OC(CN1CCN(Cc2c(F)cccc2Cl)CC1)Cn1ccc2ccccc21 (stereo unspecified)	2.7*	-7.3	-6.5	15.8	6.2
Oc1c(Cl)cc(Cl)cc1/C=N/NC(=S)NC1CC2CCC1C2 (stereo unspecified)	x	1.2	51.0*	-10.0	8.5
SMILES	NOTCH ag	luminol inh ctr	rat GALR2 agon	Nox1 inhibitor	PME-1 Maybr inh
CS(=O)(=NS(=O)(=O)c1ccc(Cl)cc1)c1ccccc1 (stereo unspecified)	0.0	11.7	-0.1	2.1	41.1*
Oc1ccccc1/C=N/Nc1nc2c(Cl)cc(Cl)cc2s1	-5.7	4.5	-4.7	7.3	19.2
COC(=O)/C(=C\N(C)C)S(=O)(=O)c1cc(C)c(Cl)cc1C	-0.1	0.1	-5.7	-34.0	12.1
COc1cc(C(=O)Oc2c(Cl)cc(Cl)cc2/C=N/NC(N)=S)cc(OC)c1OC	-0.7	2.1	-7.7	-47.7	33.7*
CC(=O)C(Sc1nnc(C(F)(F)F)n1C)C(C)=O	-0.1	2.6	-2.9	6.5	3.3
N#CC(CO)Cc1cc([N+](=O)[O-])ccc1N1CCCCC1 (stereo unspecified)	-0.3	4.0	-7.4	-25.4	1.6
Nc1c(Cl)cc(C(=O)Nc2cc(Cl)c(Cl)cc2Cl)cc1Cl	-0.1	-1.1	16.6*	-46.0	-93.1
OC(CN1CCC(NC2CCCCC2O)CC1)Cn1ccc2ccccc21 (stereo unspecified)	0.0	0.6	-1.8	-52.0	-3.4
Cc1ccc(COc2ncnc3cc(Cl)ccc23)cc1	-0.8	3.3	45.9*	-38.0	0.4

Screening data deposited in PubChem BioAssay by The Scripps Research Institute Molecular Screening Center.
